Hit rate of the full screen: of about 5,500 compounds, about 2,000 (36%) were called active. About 18% were inconclusive and are not listed. Cut-off read from the data, not from the text of the source: active = normalized growth mostly below about 0.91 (no sharp cut-off); inconclusive = no clear call, values can overlap the other calls; inactive = mostly above about 0.92. The list shows a part of the results.
Assay: chemical genetic growth profiling, strain panel (AID 1159580);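 note: tested at 20 µM; growth read once vehicle control cultures reached saturation at 30 °C; 1 = growth at the plate median or of vehicle wells; lower values mean less growth of the strain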
Conditions: growth OD

Measured: normalized growth

CNC(=O)Oc1cccc2c1OC(C)(C)C2
inactive: S. cerevisiae deletion strains, locus YAL013W, strain DEP1, active compounds read low 1.01 | S. cerevisiae deletion strains, locus YBR021W, strain FUR4, active compounds read low 0.994 | S. cerevisiae deletion strains, locus YBR229C, strain ROT2, active compounds read low 1 | S. cerevisiae deletion strains, locus YCL029C, strain bik1, active compounds read low 1 | S. cerevisiae deletion strains, locus YDL035C, strain GPR1, active compounds read low 1.01 | S. cerevisiae deletion strains, locus YDL074C, strain BRE1, active compounds read low 1.03 | S. cerevisiae deletion strains, locus YDL101C, strain DUN1, active compounds read low 1.02 | S. cerevisiae deletion strains, locus YDL134C, strain PPH21, active compounds read low 0.997 | S. cerevisiae deletion strains, locus YDL185W, strain tfp1, active compounds read low 0.978 | S. cerevisiae deletion strains, locus YDL192W, strain arf1, active compounds read low 1 | S. cerevisiae deletion strains, locus YDR101C, strain arx1, active compounds read low 0.992 | S. cerevisiae deletion strains, locus YDR150W, strain NUM1, active compounds read low 1.01 | S. cerevisiae deletion strains, locus YDR162C, strain NBP2, active compounds read low 1.01 | S. cerevisiae deletion strains, locus YDR318W, strain mcm21, active compounds read low 0.995 | S. cerevisiae deletion strains, locus YDR388W, active compounds read low 0.996 | S. cerevisiae deletion strains, locus YDR502C, strain sam2, active compounds read low 1 | S. cerevisiae deletion strains, locus YEL061C, strain CIN8, active compounds read low 1 | S. cerevisiae deletion strains, locus YER110C, active compounds read low 0.993 | S. cerevisiae deletion strains, locus YER155C, strain BEM2, active compounds read low 1.02 | S. cerevisiae deletion strains, locus YER167W, strain BCK2, active compounds read low 1.02 | S. cerevisiae deletion strains, locus YGL078C, strain dbp3, active compounds read low 0.979 | S. cerevisiae deletion strains, locus YGL086W, strain mad1, active compounds read low 0.995 | S. cerevisiae deletion strains, locus YGL248W, strain PDE1, active compounds read low 1.01 | S. cerevisiae deletion strains, locus YGR078C, strain PAC10, active compounds read low 1.01 | S. cerevisiae deletion strains, locus YGR135W, strain pre9, active compounds read low 1 | S. cerevisiae deletion strains, locus YGR229C, strain SMI1, active compounds read low 1.02 | S. cerevisiae deletion strains, locus YGR252W, strain gcn5, active compounds read low 0.99 | S. cerevisiae deletion strains, locus YHR030C, strain SLT2, active compounds read low 1.01 | S. cerevisiae deletion strains, locus YHR079C, strain IRE1 (second series), active compounds read low 0.996 | S. cerevisiae deletion strains, locus YHR094C, strain hxt1, active compounds read low 0.994 | S. cerevisiae deletion strains, locus YHR129C, strain ARP1, active compounds read low 1.01 | S. cerevisiae deletion strains, locus YHR200W, strain rpn10, active compounds read low 1 | S. cerevisiae deletion strains, locus YIL066C, strain RNR3, active compounds read low 1.01 | S. cerevisiae deletion strains, locus YIL073C, strain SPO22, active compounds read low 1.04 | S. cerevisiae deletion strains, locus YIL125W, strain kgd1, active compounds read low 0.987 | S. cerevisiae deletion strains, locus YIR030C, strain dcg1, active compounds read low 0.996 | S. cerevisiae deletion strains, locus YJL095W, strain BCK1, active compounds read low 1 | S. cerevisiae deletion strains, locus YJL134W, strain LCB3, active compounds read low 1 | S. cerevisiae deletion strains, locus YJL168C, strain set2, active compounds read low 0.997 | S. cerevisiae deletion strains, locus YJL187C, strain SWE1 (second series), active compounds read low 1.01 | S. cerevisiae deletion strains, locus YJR043C, strain POL32, active compounds read low 1.01 | S. cerevisiae deletion strains, locus YJR075W, strain HOC1, active compounds read low 1.01 | S. cerevisiae deletion strains, locus YKL009W, strain mrt4, active compounds read low 1.01 | S. cerevisiae deletion strains, locus YKL068W, active compounds read low 0.987 | S. cerevisiae deletion strains, locus YKL085W, strain MDH1 (second series), active compounds read low 0.978 | S. cerevisiae deletion strains, locus YKL085W, strain MDH1, active compounds read low 0.978 | S. cerevisiae deletion strains, locus YKL190W, strain CNB1, active compounds read low 1.02 | S. cerevisiae deletion strains, locus YKR001C, strain vps1, active compounds read low 0.999 | S. cerevisiae deletion strains, locus YLR039C, strain RIC1, active compounds read low 1.04 | S. cerevisiae deletion strains, locus YLR058C, strain SHM2, active compounds read low 1.01 | S. cerevisiae deletion strains, locus YLR102C, strain apc9, active compounds read low 1 | S. cerevisiae deletion strains, locus YLR262C, strain YPT6, active compounds read low 1.06 | S. cerevisiae deletion strains, locus YLR268W, strain sec22, active compounds read low 1.01 | S. cerevisiae deletion strains, locus YLR330W, strain CHS5, active compounds read low 1 | S. cerevisiae deletion strains, locus YLR342W, strain FKS1 (second series), active compounds read low 1.02 | S. cerevisiae deletion strains, locus YLR371W, strain rom2, active compounds read low 0.993 | S. cerevisiae deletion strains, locus YLR418C, strain cdc73, active compounds read low 0.973 | S. cerevisiae deletion strains, locus YML016C, strain PPZ1, active compounds read low 1 | S. cerevisiae deletion strains, locus YML032C, strain rad52, active compounds read low 1 | S. cerevisiae deletion strains, locus YML124C, strain tub3, active compounds read low 0.999 | S. cerevisiae deletion strains, locus YMR078C, strain ctf18, active compounds read low 0.988 | S. cerevisiae deletion strains, locus YMR223W, strain ubp8, active compounds read low 0.992 | S. cerevisiae deletion strains, locus YMR263W, strain SAP30, active compounds read low 0.992 | S. cerevisiae deletion strains, locus YMR307W, strain GAS1, active compounds read low 1.02 | S. cerevisiae deletion strains, locus YNL067W, strain RPL9B, active compounds read low 1.02 | S. cerevisiae deletion strains, locus YNL128W, strain TEP1, active compounds read low 1.02 | S. cerevisiae deletion strains, locus YNL153C, strain GIM3, active compounds read low 1.01 | S. cerevisiae deletion strains, locus YNL233W, strain BNI4, active compounds read low 1.02 | S. cerevisiae deletion strains, locus YNL250W, strain rad50, active compounds read low 0.967 | S. cerevisiae deletion strains, locus YNL271C, strain bni1, active compounds read low 0.977 | S. cerevisiae deletion strains, locus YNL298W, strain CLA4, active compounds read low 0.986 | S. cerevisiae deletion strains, locus YNL307C, strain MCK1, active compounds read low 0.995 | S. cerevisiae deletion strains, locus YNL322C, strain KRE1, active compounds read low 1.01 | S. cerevisiae deletion strains, locus YNR052C, strain pop2, active compounds read low 1 | S. cerevisiae deletion strains, locus YOL006C, strain TOP1, active compounds read low 1.01 | S. cerevisiae deletion strains, locus YOL012C, strain htz1 0.992 | S. cerevisiae deletion strains, locus YOL147C, strain pex11, active compounds read low 0.996 | S. cerevisiae deletion strains, locus YOR061W, strain CKA2, active compounds read low 1 | S. cerevisiae deletion strains, locus YOR069W, strain VPS5, active compounds read low 1.01 | S. cerevisiae deletion strains, locus YOR136W, strain idh2, active compounds read low 0.993 | S. cerevisiae deletion strains, locus YOR144C, strain elg1, active compounds read low 1 | S. cerevisiae deletion strains, locus YOR184W, strain ser1, active compounds read low 1.01 | S. cerevisiae deletion strains, locus YOR316C, strain cot1, active compounds read low 0.996 | S. cerevisiae deletion strains, locus YPL055C, strain LGE1, active compounds read low 1.03 | S. cerevisiae deletion strains, locus YPL241C, strain CIN2, active compounds read low 1 | S. cerevisiae deletion strains, locus YPR119W, strain clb2, active compounds read low 0.993 | S. cerevisiae deletion strains, locus YPR141C, strain kar3, active compounds read low 0.973 | S. cerevisiae deletion strains, locus YPR163C, strain tif3, active compounds read low 0.987 | S. cerevisiae deletion strains, locus YPR167C, strain met16, active compounds read low 0.999 | S. cerevisiae deletion strains, strain wtn01, active compounds read low 0.994 | S. cerevisiae strains, strain wild type, active compounds read low 1.01
